From PubChem BioAssay
Activity calls are given as the source filed them.

Assays:
[1] = E. coli DRC41 culture turbidity changes, primary screen, E. coli filamentation inducer project, strain DRC41, OD650, 48 h (AID 1152);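 further: E. coli MC1000 strain DRC41 lacking acrAB efflux pump and sulA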; details: E. coli DRC41 (acrAB sulA), higher = more signal, called active from +8 up or from −8 down
[2] = small-molecule binders of probe aLefty1, primary screen, biochemical, small-molecule microarray, 635/667 nm fluorescence (AID 1153); details: higher = more signal;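 further: score merges spot fluorescence with signal-to-noise ratio from the scanned slide images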
[3] = PSAC antagonists in infected red cells, primary screen, cell-based, P. falciparum Indochina, OD700, 1 h (AID 1154); details: P. falciparum Indochina infected RBC osmotic lysis, higher = more signal, called active from +8 up or from −8 down
[4] = PSAC antagonists in infected red cells, primary screen, cell-based, P. falciparum Indochina, OD700, 2 h (AID 1155);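 further: lysis reports solute entry through the parasite surface anion channel PSAC; channel blockers reduce lysis of infected cells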; details: P. falciparum Indochina infected erythrocytes, osmotic lysis OD700; higher = more signal, called active from +8 up or from −8 down
[5] = osmotic lysis modulators in infected erythrocytes, primary screen, PSAC antagonist project, cell-based, P. falciparum Indochina, OD700, 3 h (AID 1156); details: higher = more signal, called active from +8 up or from −8 down
[6] = PSAC antagonists in infected red cells, primary screen, cell-based, P. falciparum Indochina, OD700, 18 h (AID 1157); details: P. falciparum Indochina infected erythrocytes, osmotic lysis OD700, 18 h; higher = more signal, called active from +8 up or from −8 down
[7] = modulators of S6 phosphorylation in cells, primary screen, cell-based, A549, cytoblot, luminescence, serum-stimulated (AID 1158); details: A549 phospho-S6 cytoblot, 5 h, higher = more signal;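 further: serum-stimulated A549 lung adenocarcinoma cells; signal is phosphorylated S6 detected by cytoblot immunostaining with HRP secondary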
[8] = target: NADPH oxidase 2 (Homo sapiens) (UniProt P04839); assay: NOX2-dependent H2O2 signal modulators, primary screen, NOX inhibitor project, cell-based, HEK293-NOX2, PMA-stimulated, Amplex Red fluorescence (AID 1159); details: 45 min, higher = more signal, called active from +8 up or from −8 down; further: test concentration not given here
[9] = target: NADPH oxidase 4 (Homo sapiens) (UniProt Q9NPH5); assay: NOX4-dependent H2O2 signal modulators, primary screen, NOX inhibitor project, cell-based, HEK293-NOX4, tetracycline-induced, Amplex Red fluorescence (AID 1160); details: 45 min, higher = more signal, called active from +8 up or from −8 down
[10] = target: NADPH oxidase 5 (Homo sapiens) (UniProt Q96PH1); assay: NOX5-dependent H2O2 signal modulators, primary screen, NOX inhibitor project, cell-based, HEK293-NOX5, Amplex Red fluorescence (AID 1161); details: HEK293-NOX5, ionomycin, 45 min, higher = more signal
[11] = A549 cell viability effects, profiling panel, calcein-AM fluorescence, 48 h, basal (AID 1162); details: higher = more signal; further: test concentration not given here
[12] = adipocyte viability effects, profiling panel, cell-based, 3T3-L1 adipocytes, calcein-AM fluorescence, 48 h, basal (AID 1163); details: 3T3-L1 adipocytes viability, higher = more signal; further: test concentration not given here
[13] = HepG2 cell viability effects, profiling panel, calcein-AM fluorescence, 48 h, basal (AID 1164); details: higher = more signal; further: test concentration not given here
[14] = MM1S cell viability effects, profiling panel, calcein-AM fluorescence, 48 h, basal (AID 1165); details: higher = more signal;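 further: viability of MM1S multiple myeloma cells under basal unstimulated conditions; test concentration not given here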
[15] = basal RPMI8226 viability, no added stimulus, profiling panel, cell-based, calcein-AM fluorescence, 48 h, PK04 Diversity Set (AID 1166); details: RPMI8226 myeloma viability, higher = more signal;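 further: cells grown under basal conditions without added stimulus; test concentration not given here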
[16] = basal HepG2 mitochondrial membrane potential changes, profiling panel, cell-based, JC-1 fluorescence, 24 h, 100 nL compound (AID 1167); details: higher = more signal; further: test concentration not given here
[17] = basal 3T3-L1 adipocyte mitochondrial potential changes, profiling panel, cell-based, JC-1 fluorescence, 3T3-L1 adipocytes, 24 h, 100 nL compound (AID 1168); details: JC-1 mitochondrial fluorescence, higher = more signal, called active from +8 up or from −8 down; further: test concentration not given here
[18] = basal RPMI8226 mitochondrial membrane potential changes, profiling panel, cell-based, JC-1 fluorescence, 24 h, 100 nL compound (AID 1169); details: RPMI8226 myeloma, JC-1 mitochondrial potential fluorescence, higher = more signal; further: test concentration not given here
[19] = basal MM1S mitochondrial membrane potential changes, profiling panel, cell-based, JC-1 fluorescence, 24 h, 100 nL compound (AID 1170); details: higher = more signal; further: test concentration not given here
[20] = A549 lung cancer cell viability effects, profiling panel, resazurin fluorescence, 24 h, PK04 Diversity Set (AID 1171); details: higher = more signal, called active from +8 up or from −8 down; further: test concentration not given here

Sequence of NADPH oxidase 2 (Homo sapiens) (P04839 whole entry, looked up): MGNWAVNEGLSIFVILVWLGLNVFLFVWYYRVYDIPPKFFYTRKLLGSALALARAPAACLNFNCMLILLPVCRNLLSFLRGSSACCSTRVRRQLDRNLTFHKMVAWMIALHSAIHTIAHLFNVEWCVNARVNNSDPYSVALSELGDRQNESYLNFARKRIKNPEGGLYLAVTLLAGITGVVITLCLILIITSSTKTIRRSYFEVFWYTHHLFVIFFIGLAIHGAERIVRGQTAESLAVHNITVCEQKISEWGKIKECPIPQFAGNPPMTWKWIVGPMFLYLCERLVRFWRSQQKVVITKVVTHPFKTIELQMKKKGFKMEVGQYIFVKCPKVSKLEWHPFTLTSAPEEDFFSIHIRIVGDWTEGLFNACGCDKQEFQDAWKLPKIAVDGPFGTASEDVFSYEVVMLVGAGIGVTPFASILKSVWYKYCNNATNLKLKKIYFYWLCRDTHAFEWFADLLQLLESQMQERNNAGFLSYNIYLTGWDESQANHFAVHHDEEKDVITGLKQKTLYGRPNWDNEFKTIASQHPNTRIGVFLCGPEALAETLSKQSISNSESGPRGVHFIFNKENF
Sequence of NADPH oxidase 5 (Homo sapiens) (Q96PH1 whole entry, looked up): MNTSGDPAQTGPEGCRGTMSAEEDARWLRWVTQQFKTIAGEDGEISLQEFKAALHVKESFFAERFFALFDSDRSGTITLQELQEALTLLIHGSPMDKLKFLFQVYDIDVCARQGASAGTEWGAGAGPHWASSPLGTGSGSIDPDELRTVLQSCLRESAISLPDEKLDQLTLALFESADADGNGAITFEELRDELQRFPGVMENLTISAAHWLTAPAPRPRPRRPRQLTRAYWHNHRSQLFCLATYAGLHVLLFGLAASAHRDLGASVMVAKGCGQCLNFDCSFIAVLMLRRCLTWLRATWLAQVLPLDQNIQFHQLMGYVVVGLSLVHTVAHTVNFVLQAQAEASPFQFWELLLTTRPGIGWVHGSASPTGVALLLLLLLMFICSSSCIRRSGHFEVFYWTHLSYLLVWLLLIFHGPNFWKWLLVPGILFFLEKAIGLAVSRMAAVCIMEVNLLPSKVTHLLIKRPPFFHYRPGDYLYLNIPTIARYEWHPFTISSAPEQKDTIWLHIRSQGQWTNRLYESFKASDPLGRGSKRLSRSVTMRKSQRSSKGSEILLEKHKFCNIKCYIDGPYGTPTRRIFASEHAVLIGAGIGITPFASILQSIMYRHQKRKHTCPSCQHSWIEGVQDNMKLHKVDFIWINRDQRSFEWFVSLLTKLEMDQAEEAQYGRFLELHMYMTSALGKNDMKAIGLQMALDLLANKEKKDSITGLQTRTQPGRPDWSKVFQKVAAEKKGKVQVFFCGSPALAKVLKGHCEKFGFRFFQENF
Sequence of NADPH oxidase 4 (Homo sapiens) (Q9NPH5 whole entry, looked up): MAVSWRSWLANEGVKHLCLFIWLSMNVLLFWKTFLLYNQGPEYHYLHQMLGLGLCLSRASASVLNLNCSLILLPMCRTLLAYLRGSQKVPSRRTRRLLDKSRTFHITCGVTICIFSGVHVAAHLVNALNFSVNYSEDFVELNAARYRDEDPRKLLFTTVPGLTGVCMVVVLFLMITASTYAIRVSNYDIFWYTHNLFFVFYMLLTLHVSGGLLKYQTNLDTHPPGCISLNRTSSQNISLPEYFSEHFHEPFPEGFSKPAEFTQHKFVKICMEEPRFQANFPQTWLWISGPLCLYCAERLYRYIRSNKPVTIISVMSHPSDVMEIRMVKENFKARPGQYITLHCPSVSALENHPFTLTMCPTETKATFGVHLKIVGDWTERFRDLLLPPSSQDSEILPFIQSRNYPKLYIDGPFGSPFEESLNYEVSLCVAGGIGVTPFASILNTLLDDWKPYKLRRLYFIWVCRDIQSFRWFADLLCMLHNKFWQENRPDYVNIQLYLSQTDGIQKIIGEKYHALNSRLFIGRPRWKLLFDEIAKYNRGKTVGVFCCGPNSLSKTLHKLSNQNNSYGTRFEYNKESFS

Structure (SMILES)	z-score [1]	composite z-score [2]	z-score [3]	z-score [4]	z-score [5]	z-score [6]	z-score [7]	z-score [8]	z-score [9]	z-score [10]	z-score [11]	z-score [12]	z-score [13]	z-score [14]	z-score [15]	z-score [16]	z-score [17]	z-score [18]	z-score [19]	z-score [20]
CO[C@H]1O[C@H](CO)[C@@H](OC(=O)Nc2ccc(C(F)(F)F)cc2)[C@H](OC(=O)Nc2ccc3c(c2)OCO3)[C@@H]1OC(=O)Nc1ccc2c(c1)OCO2	-0.112 (inactive)	0.199	25.8 (active)	15.3 (active)	3.6 (inactive)	1.77 (inactive)	-0.176	-0.794 (inactive)	-0.393 (inactive)	-0.486	-0.903	0.102	-1.81	-3.42	-3.51	-1.62	-0.855 (inactive)	-1.32	-1.36	-1.99 (inactive)
C=CC[C@@]1(C(=O)NCCN2CCOCC2)N=C(c2ccc(OCCCO)cc2)O[C@@H]1c1ccccc1N=[N+]=[N-]	0.301 (inactive)	0.144	31.2 (active)	31.8 (active)	2.48 (inactive)	2.95 (inactive)	-0.291	-1.67 (inactive)	0.0137 (inactive)	-1.73	0.391	-0.187	0.55	-0.669	-0.394	1.42	0.602 (inactive)	-0.244	-0.322	-0.0072 (inactive)
COC(=O)[C@@]1(Cc2ccc(F)cc2)[C@H]2c3cc(C(=O)N4CCCC4)n(CCCNc4ncc(C(F)(F)F)cc4Cl)c3C[C@H]2CN1C(=O)c1ccccc1	-2.31 (inactive)	0.4	1.58 (inactive)	0.852 (inactive)	1.01 (inactive)	0.863 (inactive)	-0.626	-0.299 (inactive)	-2.23 (inactive)	-0.307	-0.386	-0.68	0.0224	-1.48	-1.13	1.12	-1.8 (inactive)	-0.501	-1.2	-0.733 (inactive)
CO[C@H]1O[C@H](CO)[C@@H](OC(=O)Nc2ccccc2)[C@H](OC(=O)Nc2ccccc2)[C@@H]1OC(=O)Nc1ccccc1	-0.24 (inactive)	-0.369	6.99 (inactive)	1.35 (inactive)	0.111 (inactive)	1.18 (inactive)	0.725	-3.38 (inactive)	-0.394 (inactive)	-1.13	-1.36	0.875	-1.68	-1.81	-1.98	-0.523	0.348 (inactive)	-1.07	0.0816	-2.01 (inactive)
CCCCN1CC=CC23O[C@@H]4C=CCCOC(=O)C4[C@H]2C(=O)N(CCCCCCO)[C@@H]3C1=O (stereo not given in full)	-0.288 (inactive)	-0.147	0.371 (inactive)	0.491 (inactive)	0.711 (inactive)	0.258 (inactive)	-0.493	1.24 (inactive)	-0.13 (inactive)	1.85	0.384	-0.585	0.441	1.51	-0.363	0.493	0.271 (inactive)	-0.109	-0.399	-0.176 (inactive)
CC(C)N1C(=O)[C@@]2(Cc3ccccc31)c1ccccc1C(=O)N(Cc1ccccc1Cl)[C@H]2c1ccc(CO)cc1	0.581 (inactive)	-0.17	-0.0086 (inactive)	-0.513 (inactive)	1.23 (inactive)	-1.78 (inactive)	1.17	0.16 (inactive)	0.946 (inactive)	1.04	1.02	-0.24	-0.921	-1.58	-0.238	0.407	0.111 (inactive)	0.115	-1.76	0.458 (inactive)
[N-]=[N+]=Nc1ccccc1[C@@H]1OC(c2ccc(OCCCO)cc2)=N[C@]1(Cc1ccccc1)C(=O)N1CCOCC1	0.123 (inactive)	0.391	31.8 (active)	32.1 (active)	2.51 (inactive)	3.91 (inactive)	-0.37	-0.507 (inactive)	-0.36 (inactive)	-1.77	-0.539	-1.63	-0.404	-3	-4.17	0.593	2.15 (inactive)	-1.21	-1.09	-1.56 (inactive)
COC(=O)C(CC#Cc1ccc2c(c1)[C@]1(C(=O)N2)[C@H](c2ccc(OCCO)cc2)N2[C@H](c3ccccc3)[C@H](c3ccccc3)OC(=O)[C@H]2[C@@H]1C(=O)Nc1nc2ccccc2s1)C(=O)OC	1.99 (inactive)	-0.0611	4.42 (inactive)	1.76 (inactive)	0.66 (inactive)	1.82 (inactive)	-0.206	1.18 (inactive)	0.786 (inactive)	1.03	0.214	0.368	0.94	-2.56	-2.73	-2.98	1.67 (inactive)	-1.11	-1.29	0.84 (inactive)
CN(C)CCCCCCNC(=O)[C@H]1C[C@H]2C(=O)N3CCC[C@H]3C(=O)N2[C@H]1c1ccc(O)cc1	1.47 (inactive)	0.0811	0.89 (inactive)	0.326 (inactive)	-0.664 (inactive)	0.253 (inactive)	-0.549	0.544 (inactive)	-1.28 (inactive)	-0.0199	-0.79	0.627	-0.952	-0.567	-0.554	0.661	0.597 (inactive)	0.262	0.538	-0.636 (inactive)
